Data taken from PubChem BioAssay.
“And” between values parts separate entries of the source, which are not always exact repeats. Equal entries are not always repeated. The source made the active and inactive calls.

Target: Torsin-1A-interacting protein 2 (Homo sapiens) (UniProt Q8NFQ8)
Sequence (Q8NFQ8 whole entry, looked up): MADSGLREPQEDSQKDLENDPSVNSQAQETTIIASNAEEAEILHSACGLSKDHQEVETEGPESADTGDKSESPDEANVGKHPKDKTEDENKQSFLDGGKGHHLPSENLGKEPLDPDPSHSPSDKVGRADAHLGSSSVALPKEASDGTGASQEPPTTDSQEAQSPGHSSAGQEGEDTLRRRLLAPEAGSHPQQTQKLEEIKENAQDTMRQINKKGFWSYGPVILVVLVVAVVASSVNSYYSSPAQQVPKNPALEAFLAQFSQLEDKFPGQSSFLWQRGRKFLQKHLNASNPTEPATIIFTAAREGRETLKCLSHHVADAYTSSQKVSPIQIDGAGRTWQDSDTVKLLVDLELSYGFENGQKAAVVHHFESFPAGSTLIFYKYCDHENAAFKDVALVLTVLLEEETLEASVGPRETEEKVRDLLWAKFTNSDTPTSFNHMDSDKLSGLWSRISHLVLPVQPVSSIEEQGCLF
Assay: LULL1 binders on small-molecule microarray, primary screen, cell lysate, human LULL1 lysate, 635/667 nm fluorescence (AID 1092);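 also: probe is lysate of COS7 cells overexpressing human LULL1; score merges per-feature 667 nm fluorescence with signal-to-noise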
Conditions: hLULL1 lysate binding, 635 nm fluorescence, higher = more signal
In the case of `CCCNC(=O)OC[C@H]1O[C@H](CCON=C(C)CCC(=O)OC[C@H]2O[C@H](C#Cc3ccccc3)C=C[C@@H]2Oc2ccc(C)cc2)C=C[C@@H]1Oc1ccc(OC)cc1`, the composite z-score is reported as -0.575. In the case of `C=CCN(CCCC)C(=O)C1N(C(C)(C)CO)C(=O)C2C(C(=O)O)C3C=CC21O3` (stereo not given), the composite z-score is reported as -0.523 and -0.805. With `C=C[C@@H](C)[C@H](O)c1ccc(O)c2ccccc12` the composite z-score was 1.26 and 0.149. For `C=CCN(Cc1ccccc1)C(=O)C1N(C(C)(C)CO)C(=O)C2C(C(=O)O)C3C=CC21O3` (stereo not given), the composite z-score was -0.696 and -1.91. For `C=CC[C@H](O)c1ccc(OCCO)cc1`, the composite z-score was -0.435 and -2.14. In the case of `C=CCN(C(=O)C(c1cccs1)N(C(=O)/C=C\C(=O)O)c1ccc(CCO)cc1)c1ccc(OC)cc1` (stereo not given), the composite z-score is reported as -0.879 and -1.32. With `C=CC[C@@H](O)c1ccc(OCCO)cc1` the composite z-score was -0.821 and -0.479. For `C=CCN(C(=O)C1N(CCCCCCO)C(=O)C2C(C(=O)O)C3C=CC21O3)c1ccc(OC)cc1` (stereo not given), the composite z-score was 3.53 and 3.04. In the case of `COC(=O)C1=C(C)N(Cc2ccccc2)C2=C(C(=O)c3ccccc3)[C@H](c3ccccc3)[C@@](O)(C(=O)OC)C(=O)N2[C@@H]1c1ccccc1`, the composite z-score is reported as 0.886 and 0.23. `Cc1ccc(S(=O)(=O)N[C@H]2COC(=O)[C@@H](C)COC(=O)[C@H](C)NC(=O)CC=C[C@H]2C)cc1` showed a composite z-score of -0.487.

Tested on: not listed separately
Assay: E. coli growth modulation, two-sided OD650, primary screen, E. coli filamentation project, strain DRC41, 24 h (AID 1093);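 also: MC1000 strain lacking acrAB efflux and sulA so SOS filamentation is blocked; test concentration not given here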
Conditions: OD650, 24 h, higher = more signal, called active from +8 up or from −8 down
With `C=CCN(CCCC)C(=O)C1N(c2ccc(CCO)cc2)C(=O)C2C(C(=O)O)C3C=CC21O3` (stereo not given) the z-score was 1.13 (inactive) and 2.05 (inactive). In the case of `COC(=O)C1=C(C)N(Cc2ccccc2)C2=C3C(=O)N(c4ccccc4)C(=O)[C@@H]3[C@@](O)(C(=O)OC)C(=O)N2[C@@H]1c1ccccc1`, the z-score is reported as 0.117 (inactive) and 1.24 (inactive). With `CCC[C@@H]1C[C@@]1(CCC)[C@@H](NC(=O)c1ccc(-c2ccccc2)cc1)c1cccc(Cl)c1` the z-score was -1.33 (inactive) and -0.003 (inactive). With `C=CCN(C(=O)C(c1cccs1)N(C(=O)/C=C\C(=O)O)c1ccc(CCO)cc1)C(C)(C)C` (stereo not given) the z-score was 0.286 (inactive) and -0.294 (inactive). For `C=CCN(Cc1ccccc1)C(=O)C1N(CCCCCCO)C(=O)C2C(C(=O)O)C3C=CC21O3` (stereo not given), the z-score was -0.142 (inactive) and 1.19 (inactive). With `COc1ccc(COC(=O)NN=C2C[C@@H](O)[C@@H](O)[C@@H]3[C@@H]4C(=O)N(C(C)(C)C)C(=O)[C@@H]4CC[C@H]23)cc1` the z-score was -0.0531 (inactive). For `O=C1NC(=O)C2C1C=CC(C(O)c1ccc([N+](=O)[O-])cc1)N2Nc1ccc(Cl)cc1Cl` (stereo not given), the z-score was 0.33 (inactive) and 0.728 (inactive). In the case of `COC(=O)C1=C(C)N(Cc2ccccc2)C2=C3C(=O)CCC[C@@H]3[C@@](O)(C(=O)OC)C(=O)N2[C@@H]1c1ccccc1`, the z-score is reported as 0.821 (inactive) and 0.754 (inactive). With `C[N+](C)(C)CCCCNC(=O)[C@H]1C[C@H]2C(=O)N[C@@H](CCCC[N+](C)(C)C)C(=O)N2[C@H]1c1cccc(OCCO)c1` the z-score was -0.351 (inactive) and -0.201 (inactive). With `C=CCN(CCCCC)C(=O)C1N(c2ccc(CCO)cc2)C(=O)C2C(C(=O)O)C3C=CC21O3` (stereo not given) the z-score was 0.287 (inactive) and 1.11 (inactive). For `CC(C)C(=O)N[C@@H]1CCCN1C(=O)C=Cc1ccccc1`, the z-score was 1.03 (inactive). For `C[C@@H](ON=C1[C@H]2CCn3c(=O)n(-c4ccccc4)c(=O)n3[C@H]2[C@H](O)[C@@H]2O[C@H]12)c1cn([C@H](CO)Cc2ccccc2)nn1`, the z-score was 0.381 (inactive). With `C=CCN1C(=O)[C@]2(O[C@H](CCn3cc(CCO)nn3)[C@@H]([Si](C)(C)c3ccc(OC)cc3)[C@@H]2C)c2cc(N3C(=O)c4cccc5cccc3c45)ccc21` the z-score was 1.43 (inactive) and 0.793 (inactive). In the case of `COC(=O)[C@@]1(Cc2ccc(F)cc2)[C@H]2c3cc(C(=O)N4CCCC4)n(Cc4c(CO)[nH]cc(C)c4=O)c3C[C@H]2CN1C(=O)c1ccccc1`, the z-score is reported as -0.633 (inactive) and -0.87 (inactive). In the case of `C=CCN(CCCCC)C(=O)C1N(c2c(Cl)cccc2CO)C(=O)C2C(C(=O)O)C3C=CC21O3` (stereo not given), the z-score is reported as 0.31 (inactive) and 0.437 (inactive). With `C=CCN(C(=O)C1N(c2c(Cl)cccc2CO)C(=O)C2C(C(=O)O)C3C=CC21O3)C(C)(C)C` (stereo not given) the z-score was 2.58 (inactive) and 1.44 (inactive). For `COC(=O)[C@@]1(Cc2ccc(OC)cc2)[C@H]2c3cc(C(=O)N(C)C)n(Cc4ccc(O)c(OC)c4)c3C[C@H]2CN1C(=O)c1ccccc1`, the z-score was 0.151 (inactive) and 0.266 (inactive). For `C=CCN(C(=O)C1N(C(C)(C)CO)C(=O)C2C(C(=O)O)C3C=CC21O3)c1ccc(OC)cc1` (stereo not given), the z-score was 2.3 (inactive) and 1.15 (inactive). In the case of `C[N+](C)(C)CCCCNC(=O)[C@@H]1C[C@@H]2C(=O)N[C@@H](CCCC[N+](C)(C)C)C(=O)N2[C@@H]1c1cccc(OCCO)c1`, the z-score is reported as 0.616 (inactive) and 0.374 (inactive). With `CCCC[C@@H]1CN2[C@@H](CC[C@@H](C)[C@@H]2c2ccc(Br)cc2)C(=O)O1` the z-score was 0.133 (inactive) and 0.153 (inactive). In the case of `CCN1C(=O)[C@H]2[C@H]3[C@H](O)[C@H](O)CC(=NOC)[C@@H]3CC[C@H]2C1=O`, the z-score is reported as 0.525 (inactive). With `C=C[C@H](OC)[C@@H](O)c1ccc(OCCO)cc1` the z-score was -0.0467 (inactive) and 0.606 (inactive). In the case of `COC(=O)C1=C(C)N(Cc2ccccc2)[C@]23O[C@](C(=O)OC)(C(=O)N2[C@@H]1c1ccccc1)[C@@H](c1ccccc1)[C@@H]3C(=O)c1ccccc1`, the z-score is reported as -0.0517 (inactive) and 0.951 (inactive). For `CCOC(=O)[C@@H]1CC=C2CC1C(=O)N1CCC[C@@H]1[C@H]2O[Si](C)(C)C(C)(C)C` (stereo not given in full), the z-score was -0.988 (inactive) and -0.253 (inactive). In the case of `CCOC(=O)[C@@H]1CC2O[C@]23C[C@@H]1C(=O)N1CCC[C@@H]1[C@H]3O[Si](C)(C)C(C)(C)C` (stereo not given in full), the z-score is reported as -0.458 (inactive) and -0.86 (inactive). With `Cc1ccc(S(=O)(=O)OC[C@@H]2CN3[C@@H](CC[C@@H](C)[C@@H]3c3ccc(Br)cc3)C(=O)O2)cc1` the z-score was 0.199 (inactive) and -0.206 (inactive). In the case of `COC(=O)C1=C(C)N(Cc2ccccc2)[C@]23O[C@](C(=O)OC)(C(=O)N2[C@@H]1c1ccccc1)[C@H]1C(=O)N(c2ccccc2)C(=O)[C@H]13`, the z-score is reported as 0.102 (inactive) and 0.185 (inactive). For `CCOC(=O)c1ccc(NC(=O)O[C@H]2[C@H](OC(=O)Nc3ccccc3)[C@H](OC(=O)Nc3ccccc3)[C@@H](OC)O[C@@H]2CO)cc1`, the z-score was 0.626 (inactive) and 0.455 (inactive). With `C[N+](C)(C)CCCCCCNC(=O)[C@H]1C[C@H]2C(=O)N[C@@H](CCCC[N+](C)(C)C)C(=O)N2[C@H]1c1ccc(O)cc1` the z-score was 0.595 (inactive) and -0.0409 (inactive). For `Cc1ccc(S(=O)(=O)N[C@@H]2COC(=O)CC=C[C@@H](C)[C@@H]3C=C[C@H](O)[C@@H](COC(=O)CC=C[C@H]2C)O3)cc1`, the z-score was 0.651 (inactive) and -0.667 (inactive). For `CCCNC(=O)OC[C@H]1O[C@H](CCON=C(C)CCC(=O)OC[C@H]2O[C@H](C#Cc3ccccc3)C=C[C@@H]2Oc2ccc(C)cc2)C=C[C@@H]1Oc1ccc(OC)cc1`, the z-score was 0.165 (inactive). In the case of `C=CCN(CCCC)C(=O)C1N(C(C)(C)CO)C(=O)C2C(C(=O)O)C3C=CC21O3` (stereo not given), the z-score is reported as -0.21 (inactive) and -0.367 (inactive). With `C=C[C@@H](C)[C@H](O)c1ccc(O)c2ccccc12` the z-score was 1.32 (inactive) and 0.1 (inactive). In the case of `C=CCN(Cc1ccccc1)C(=O)C1N(C(C)(C)CO)C(=O)C2C(C(=O)O)C3C=CC21O3` (stereo not given), the z-score is reported as -0.333 (inactive) and 1.73 (inactive). In the case of `C=CC[C@H](O)c1ccc(OCCO)cc1`, the z-score is reported as -0.646 (inactive) and -0.812 (inactive). With `C=CCN(C(=O)C(c1cccs1)N(C(=O)/C=C\C(=O)O)c1ccc(CCO)cc1)c1ccc(OC)cc1` (stereo not given) the z-score was 1.92 (inactive) and 0.715 (inactive). In the case of `C=CC[C@@H](O)c1ccc(OCCO)cc1`, the z-score is reported as 0.638 (inactive) and 0.664 (inactive). For `C=CCN(C(=O)C1N(CCCCCCO)C(=O)C2C(C(=O)O)C3C=CC21O3)c1ccc(OC)cc1` (stereo not given), the z-score was 2.3 (inactive) and 1.01 (inactive). With `COC(=O)C1=C(C)N(Cc2ccccc2)C2=C(C(=O)c3ccccc3)[C@H](c3ccccc3)[C@@](O)(C(=O)OC)C(=O)N2[C@@H]1c1ccccc1` the z-score was 0.591 (inactive) and 0.311 (inactive). With `Cc1ccc(S(=O)(=O)N[C@H]2COC(=O)[C@@H](C)COC(=O)[C@H](C)NC(=O)CC=C[C@H]2C)cc1` the z-score was 0.147 (inactive).
